Several values for one entry are separate records, joined by “and”; a condition that tells them apart may be missing. Identical values can stand only once. The campaign covered roughly 300,000 compounds. About 37,000 (12%) were called active. Rule as the data show it: active = max response mostly above about 13% (no sharp cut-off); inactive = mostly below about 14%. Only a selection was taken, and actives are over-represented in it overall. Where a structure was tested more than once in an assay, its records may differ in their call.
Experiment: Cycloheximide Counterscreen for Small Molecule Inhibitors of Shiga Toxin; also: read at 38.3 µM for the half of the compounds with a filed dose; 0% is about no effect
Details: cell reporter, cycloheximide protein synthesis inhibition counterscreen; stronger effect = higher value

SMILES | max response
O=C1C2C3C=CC(C4CC34)C2C(=O)N1c1nccs1 (centres undefined) | -4.99% (inactive)
COc1ccc2cc(-c3[nH]ncc3CNCCn3nc(C)cc3C)ccc2c1 | 38.8% (active)
O=C(Nc1nnc(SCc2c(Cl)cccc2Cl)s1)c1cccc([N+](=O)[O-])c1 | 8% (inactive)
CCOc1ccccc1N1CCN(C(=O)COc2ccc3c(C)cc(=O)oc3c2)CC1 | -3.54% (inactive)
CC(C)(C)n1nnnc1C(c1ccccc1F)N1CCN(C(=O)c2ccco2)CC1 (centres undefined) | -1.72% (inactive)
Cn1c(-c2ccc(F)cc2)cnc1SCC(=O)NNC(=O)Cc1ccccc1 | -0.376% (inactive)
Cc1nc(-c2ccccc2)sc1-c1nc(-c2ccccc2)ncc1S(=O)(=O)c1ccccc1 | 1.01% (inactive)
CCOC(=O)c1ccc(NC(=O)CSc2ncccn2)cc1 | 26.6% (active)
CC1CC(C)CN(C(=O)CCNC(=O)Cn2cnc3ccccc3c2=O)C1 (centres undefined) | -4.79% (inactive)
O=C1CC(Sc2ncn[nH]2)C(=O)N1c1ccccc1 (centres undefined) | -3.41% (inactive)
CN(C)CCN(Cc1ccccc1)S(=O)(=O)c1csc(C(N)=O)c1 | -8.34% (inactive)
COc1cccc(N(C(=O)c2ccn[nH]2)C2(C(=O)Nc3c(C)cccc3C)CCCCC2)c1 | -5.43% (inactive)
COc1ccc(/C=C/C(=O)Nc2c(C)nn(C)c2C)cc1COc1ccc(Br)cc1 | -4.32% (inactive)
CN(Cc1nc2ccccc2s1)C(=O)c1ccc(F)cc1 | 14.2% (inactive)
Cc1c(NC(=O)c2c([N+](=O)[O-])cnn2C)c(=O)n(-c2ccccc2)n1C | -6.14% (inactive)
COc1ccc(C2/C=C\CN(CC(C)C)CC(=O)N2Cc2ccc(F)cc2)cc1 (centres undefined) | -4.65% (inactive) and -3.5% (inactive)
COc1ccc(C2/C=C\CN(S(=O)(=O)c3cccs3)CC(=O)N2Cc2ccc(F)cc2)cc1 (centres undefined) | 8.73% (inactive) and 13.8% (active)
Cc1cccc(C(=O)c2cccc(C)c2)c1 | 0.416% (inactive)
O=C(N[C@@H](Cc1ccccc1)C(=O)OCc1ccccc1)c1nc[nH]c1C(=O)N[C@@H](Cc1ccccc1)C(=O)OCc1ccccc1 | -1.4% (inactive)
CN(C)Cc1ccc(F)cc1Sc1cc(Cl)ccc1Cl | -1.42% (inactive)
CCOC(=O)c1ccc(N/C(=N/S(=O)(=O)c2ccccc2)c2ccccc2)cc1 | 10.2% (inactive)
CCCC(C)c1nnc(NC(=O)C2CC(=O)N(c3ccc(OCC)cc3)C2)s1 (centres undefined) | -2.49% (inactive)
CCOc1ccc(NC(=O)Nc2ccc(N(C)C(C)=O)cc2)cc1 | -1.58% (inactive)
COc1cccc(/C=N\NC(=O)C2=NNC(=O)C2C)c1O (centres undefined) | 32.5% (active)

— PubChem BioAssay AID2314 (National Center for Advancing Translational Sciences (NCATS), 2010)
